FBW7 act: human FBW7 E3 ligase activation, primary screen; AlphaScreen FBW7–phospho-cyclin E peptide binding, activator screen; normalized activity (activation), % at 26.1 µM; 650,000 compounds, 0.13% hits; AID 1259310; in the data active = normalized activity above about 1.9%;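 note: purified mutant Fbw7 with reduced substrate affinity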
TEAD-YAP inh: TEAD-YAP interaction inhibition; HEK-TIYL cells, TEAD-Gal4/YAP UAS-luciferase luminescence; inhibition, % at 9.12 µM; 640,000 compounds, 1.4% hits; in the data active = inhibition above about 32%
GPR151 activ: human GPR151 activation | PathHunter beta-arrestin GPR151 cells, luminescence | Q8TDV0 | 650,000 compounds, 1% hits | activation, % at 11.2 µM; in the data active = activation above about 4.9%
Target sequence (Q8TDV0 whole entry, looked up): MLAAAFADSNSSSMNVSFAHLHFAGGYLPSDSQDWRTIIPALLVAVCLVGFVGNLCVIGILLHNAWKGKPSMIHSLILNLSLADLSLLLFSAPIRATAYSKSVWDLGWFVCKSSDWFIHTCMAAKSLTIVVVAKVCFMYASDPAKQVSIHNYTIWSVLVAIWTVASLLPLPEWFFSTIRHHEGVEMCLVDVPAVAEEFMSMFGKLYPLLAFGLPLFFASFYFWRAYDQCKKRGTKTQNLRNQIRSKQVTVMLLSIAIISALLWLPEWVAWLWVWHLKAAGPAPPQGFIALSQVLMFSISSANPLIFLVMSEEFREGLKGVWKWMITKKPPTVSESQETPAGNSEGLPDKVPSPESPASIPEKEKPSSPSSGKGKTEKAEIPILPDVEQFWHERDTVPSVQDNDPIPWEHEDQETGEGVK
MITF inh: blocks human microphthalmia-associated transcription factor. O75030. AlphaScreen MITF homodimerization, bead proximity signal. inhibition, % at 2.6 µM. 650,000 compounds, 0.91% hits. AID 1259374; in the data active = inhibition above about 50%
GPR151 confirm: human GPR151 activation, confirmation screen; activation, % at 11.2 µM; GPR151 PathHunter beta-arrestin cells, luminescence, 90 min; % of EA-reagent control over plate median; shares compounds with GPR151 activ; 6,700 tested, under 10 active; AID 1508609;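 active = mean percent activation across replicates above the confirmation screen cutoff of 4.91%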
GPR119 ag: activates human GPR119 in a GPR151 counter-screen; 6,700 compounds, 0.3% hits; GPR119 PathHunter beta-arrestin cells, luminescence, 90 min; 0 = compound-well median, 100 = enzyme-acceptor control; activation, % at 11.2 µM; shares compounds with GPR151 activ; AID 1508611;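 active = mean percent activation in the counterscreen above 29.09%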;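 note: counterscreen on off-target GPR119 to flag nonselective hits from the GPR151 activator screen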
Of the large screens only hits and unclear results are named; the others gave an inactive call (follow-up assays come after a bar, where shown); ! = repeats disagree. In the library only some 3.5% were active in any assay of this set; here they are far more common.

COc1ccc(-c2cc(C(F)(F)F)n3nc(C(=O)NCCc4ccccc4)cc3n2)cc1	GPR151 activ 13 | GPR151 confirm inactive | GPR119 ag inactive
CC1=C(C(=O)OCCc2ccccc2)C(c2ccccc2)C2=C(CCCC2=O)N1 (stereo unspecified)	none
O=C(CNC(=S)N(Cc1cccs1)C1CCCC1)NCc1ccc(F)cc1	none
Cc1cc(N2C(=O)C3C4CC(c5ccccc5)C(C4)C3C2=O)no1 (stereo unspecified)	GPR151 activ 11 | GPR151 confirm inactive | GPR119 ag inactive
CSC1=NC(c2cccc([N+](=O)[O-])c2)C(C(=O)OC(C)C)=C(C)N1 (stereo unspecified)	GPR151 activ 5.1 | GPR151 confirm inactive | GPR119 ag inactive
Cc1cc(C(=O)N/N=C/c2ccccc2F)n[nH]1	GPR151 activ 9.8 | GPR151 confirm inactive | GPR119 ag inactive
O=[N+]([O-])c1ccc(Sc2nnnn2-c2ccccc2)c([N+](=O)[O-])c1	none
O=C(NCCOc1ccccc1)c1cccc(N2CCN(c3ccccn3)CC2)n1	none
CCOc1ccc2ccccc2c1C(=O)NCc1ccccn1	GPR151 activ 21.1 | GPR151 confirm inactive | GPR119 ag inactive
C=C(C)CNc1nncc(-c2ccccc2C)n1	GPR151 activ 6.2 | GPR151 confirm inactive | GPR119 ag inactive
Cc1ccc(C(=O)N/C(=C/c2ccco2)C(=O)Nc2ccc(C)cc2C)cc1	GPR151 activ 5.1 | GPR151 confirm inactive | GPR119 ag inactive
O=c1oc2cc(O)ccc2cc1-c1nc(-c2ccccc2)cs1	none
Cc1cccc(NC(=O)COc2ccc(S(=O)(=O)NC3CCCCC3)cc2)c1	none
O=C(N/N=C/c1cccc(Br)c1)C1CC(=O)N(c2ccccc2)C1 (stereo unspecified)	FBW7 act 2.8, GPR151 activ 5.3 | GPR151 confirm inactive | GPR119 ag inactive
CCOC(=O)C1(Cc2ccc(Cl)cc2)CCN(CC)CC1	none
FC(F)(F)c1ccc(Cn2cnc3c(Nc4ccccc4)nc(Nc4ccccc4)nc32)cc1	GPR151 activ 6.2 | GPR151 confirm inactive | GPR119 ag inactive
Cc1cc(OC(C)C(=O)NCc2cccnc2)ccc1Cl (stereo unspecified)	none
O=C(NCCCn1ccnc1)c1cc2nc(-c3cccs3)cc(C(F)(F)F)n2n1	GPR151 activ 7.3 | GPR151 confirm inactive | GPR119 ag inactive
CCN(CC)c1cc(N)c([N+](=O)[O-])cc1F	GPR151 activ 6.5 | GPR151 confirm inactive | GPR119 ag inactive
O=C(COc1ccccc1)Nc1ccc(Cl)cn1	GPR151 activ 7.8 | GPR151 confirm inactive | GPR119 ag inactive
CS(=O)(=O)c1ccc2c(c1)SC1=NC(C(F)(F)F)(C(F)(F)F)NC(=O)N12	none
COC(=O)COc1ccc(S(=O)(=O)NCCC2=CCCCC2)cc1C	GPR151 activ 30 | GPR151 confirm inactive | GPR119 ag inactive
CCc1nc(-n2nc(C)cc2N)c2c3c(sc2n1)CCC3	none
CCCOC(=O)c1cccc(NC(=O)Nc2ccccc2)c1	none
O=C1N/C(=C/c2ccc(Br)s2)C(=O)N1Cc1ccccc1F	none
COc1cccc(COC(=O)c2n[nH]c3ccccc23)c1	GPR151 activ 6.9 | GPR151 confirm inactive | GPR119 ag inactive
CCc1nnc(-c2ccc(NC(=O)COc3ccc(Cl)cc3)cc2)o1	none
CC(C)NC(=O)CCc1nnc2n(Cc3ccc(F)cc3)c(=O)c3ccccc3n12	GPR151 activ 8.0 | GPR151 confirm inactive | GPR119 ag inactive
COc1ccc2c(c1OC)C(=O)NC(C)=C(C(=O)OC(C)(C)C)C2O (stereo unspecified)	GPR151 activ 12.0 | GPR151 confirm inactive | GPR119 ag inactive
COc1ccc(-c2cnnn2-c2ccc(NC(=O)c3ccc(F)cc3)cc2)cc1OC	none
Cc1ccc(-c2cc(C(=O)N/N=C/c3cccc(Br)c3)n[nH]2)o1	GPR151 activ 7.5 | GPR151 confirm inactive | GPR119 ag inactive
CCOc1cccc(/C=C2/SC(=S)N(CCC(=O)O)C2=O)c1	GPR151 activ 4.9 | GPR151 confirm inactive | GPR119 ag inactive
COc1ccc(/C=C2\SC(=O)N(CO)C2=O)c(OC)c1	none
CC(OC(=O)c1ccc(Oc2ccccc2)cc1)C(N)=O (stereo unspecified)	none
CC(=O)N1CCC[C@H]1C(=O)NCC1CCC2(CCN(CCCc3ccccc3)CC2)O1 (stereo partly specified)	none
O=S(=O)(CCN1CCc2nc(-c3cccnc3)nc(N3CCCC3)c2C1)c1ccccc1	GPR151 activ 8.4 | GPR151 confirm inactive | GPR119 ag inactive
COc1ccc2c(-c3ccccc3)cc3nnnn3c2c1	GPR151 activ 5.3 | GPR151 confirm inactive | GPR119 ag inactive
Nc1nnc(SCc2ccc(Br)cc2)s1	none
COC(=O)Cc1nc(NCc2ccccc2OC)c2c(C)c(C)sc2n1	none
Cc1ccccc1CNC(=O)C(C)SCc1ccccc1 (stereo unspecified)	none
O=C(CSCC(=O)N1CCCC1)Nc1nc(-c2ccccc2)c(-c2ccccc2)s1	none
O=C(Cn1ccc([N+](=O)[O-])n1)NCc1ccccc1	none
CCCCCn1c(-c2ccccc2)nc2ccccc21	none
Cc1cc(I)ccc1NC(=O)c1cccs1	none
CN(CC(=O)NCc1cccnc1)c1nnc(N2CCCC2=O)s1	GPR151 activ 5.2 | GPR151 confirm inactive | GPR119 ag inactive
CN1CCN(Cc2ccc(NC(=O)NCc3cccc4ccccc34)cc2)CC1	GPR151 activ 7.0 | GPR151 confirm inactive | GPR119 ag inactive
COc1ccc(NC(=O)CSc2nc3ccccc3c(=O)n2CCCC(=O)NCc2ccccc2)c(OC)c1	GPR151 activ 7.5 | GPR151 confirm inactive | GPR119 ag inactive
CC(=O)N/C(N)=N/c1nc2cc(C)ccc2o1	GPR151 activ 5.4! | GPR151 confirm inactive | GPR119 ag inactive
CC(=O)CC(=O)Nc1cc([N+](=O)[O-])ccc1C	none
CCCC(=O)NCc1cc(NC(=O)C2(c3ccc(Cl)cc3)CC2)cc(C(=O)OC)c1	none
CC1CCCN(S(=O)(=O)c2cccc(-c3cn4cccnc4n3)c2)C1 (stereo unspecified)	GPR151 activ 5.0 | GPR151 confirm inactive | GPR119 ag inactive
COc1cc2c(-c3ccccc3Br)nc3c(c(C)nn3-c3ccccc3)c2cc1OC	none
